Source: PubChem BioAssay (National Center for Advancing Translational Sciences (NCATS))
D1 ag: agonists of human D1 dopamine receptor; 1% of 360,000 active; HEK293 T-REx D1 cells, calcium flux, agonist mode; activation, % at 2 µM; in the data active = activation above about 30%; also: 0% is about no effect
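Agonism was scored from calcium flux recorded over 180 s (1 read/s) after pintool compound addition, following a 10-cycle baseline. Cells were inducible force-coupled HEK293 TREx D1, plated overnight at 30 C and loaded with no-wash calcium dye.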
D3 ag: activates the human D3 dopamine receptor. D3R DiscoveRx beta-arrestin cells, luminescence, 90 min. max activation, %. 0.58% of 410,000 active; in the data active = max activation above about 30%; also: 0% is about no effect
Target sequence (P35462 whole entry, looked up): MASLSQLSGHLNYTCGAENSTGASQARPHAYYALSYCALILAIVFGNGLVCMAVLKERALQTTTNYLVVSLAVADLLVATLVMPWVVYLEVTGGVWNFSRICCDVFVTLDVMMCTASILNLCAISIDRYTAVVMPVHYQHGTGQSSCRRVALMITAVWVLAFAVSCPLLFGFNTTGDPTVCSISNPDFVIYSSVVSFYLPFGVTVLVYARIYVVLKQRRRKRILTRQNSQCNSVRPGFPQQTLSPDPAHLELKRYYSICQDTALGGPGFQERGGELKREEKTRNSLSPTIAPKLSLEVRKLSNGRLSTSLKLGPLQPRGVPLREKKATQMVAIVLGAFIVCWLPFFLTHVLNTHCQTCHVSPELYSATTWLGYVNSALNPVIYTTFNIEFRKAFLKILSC
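Agonist-mode cell screen: cells plated at 1500/well and incubated overnight at 37 °C, then exposed to library compounds for 90 min at 37 °C. Detection reagent was added for 30–60 min at room temperature, and luminescence was read.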
D1 PAM: human D1 dopamine receptor positive modulation. 0.036% of 360,000 active. HEK293 TREx D1 cells, calcium flux, dopamine EC20 potentiation. P21728. AID 504651. potentiation, % at 10 µM; in the data active = potentiation above about 30%; also: 0% is about no effect
D1 antag: human D1 dopamine receptor antagonism; P21728; HEK293 TREx D1 cells, calcium flux, dopamine EC80; active compounds read low; activity change, negative = inhibition, % at 10 µM; 3.2% of 360,000 active; AID 504652; in the data active = activity change below about -30%; also: % is scaled to controls: 0 for no effect and ±100 for the full control effect
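Calcium flux readout: force-coupled, inducible Hek293 Trex D1 line, cells induced overnight at 30 C with tetracycline, dye-loaded 30–90 min at RT. Antagonism scored against EC80 dopamine challenge given 180 s after compound.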
Chronic BCR inh: chronic active BCR signaling inhibition; ABC-DLBCL IkBa-CBG/CBR reporter, luminescence ratio, 4 h; Potency, µM (highest dose often 46.1 µM), for inactives: at the highest dose activity change, negative = inhibition, hits mostly inhibitors; 0.05% of 340,000 active; active = well fitted inhibition curve with a large enough effect in the signal ratio, with a control signal flat, not every such curve was filed as active; inconclusive = small, poorly fitted or top-dose-only effect, or effect the other way, or a change in a side signal; the % refers to the signal ratio;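 also: potency is read from the fitted curve at half-maximal effect; plate controls were basal doxycycline-induced cells for no effect and cells given 10 µM MG132 for full effect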
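Concentration-response series (up to 46 uM) were applied to TMD8 dual-reporter cells for 4 h at 37C with doxycycline. Green/red ratio, after filter-overlap correction, defined %Activity; red signal alone was normalised to basal cells and zero luminescence.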
DRD3 antagonist: blocks the human D3 dopamine receptor; 2.5% of 360,000 active; P35462; max response, negative = inhibition, %; AID 652054; D3R cells, DiscoveRx beta-arrestin luminescence, antagonist mode; active compounds read low; in the data active = max response below about -50%; inconclusive = no clear call, values can overlap the other calls; also: % is scaled to controls: 0 for no effect and ±100 for the full control effect
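Cells plated overnight at 1500 cells/well, then exposed to library compounds with dopamine controls for 90 minutes at 37 degrees C. DiscoveRx reagent added for 30–60 minutes at room temperature; luminescence read, quantitative HTS format.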
An asterisk follows results filed as active; ? = inconclusive; / = no result given. This is a sample that favours compounds with a hit; in the whole collection about 6% have one here.

SMILES	D1 ag	D3 ag	D1 PAM	D1 antag	Chronic BCR inh	DRD3 antagonist
CN(C(=O)c1ccc(OC2CCN(CCc3ccccc3)CC2)cc1)C1CCOCC1	0	-21	-6	7	-15%	-83*
Cc1csc2nc(-c3cccc(NC(=O)c4ccc(S(N)(=O)=O)cc4)c3)cn12	0	-12	0	-15	/	/
CCCCCCCC(=O)NNC(=O)Cc1ccccc1	2	-25	-1	-54*	5%	19
Cc1cc(C)c(S(=O)(=O)Nc2nnc(C)s2)c(C)c1	3	3	-2	-34*	1%	0
OC(COCC1COc2ccccc2O1)CN1CCc2ccccc2C1 (stereo not given)	33*	-1	-10	-17	11%	14
O=C(COc1ccccc1)N1CCN(C(=O)c2ccco2)CC1	0	3	-1	-10	1%	11
CCCCn1nnc(NC(=S)NC(=O)c2ccc(-c3cccc(Cl)c3Cl)o2)n1	5	-23	5	10	-23%	-71*
Cc1ccc(C(=O)Nc2ccon2)cc1S(=O)(=O)N1CCCCCC1	4	2	-6	-28	-25%	11
COc1ccccc1N1CCN(CCCCCCOc2ccc(F)cc2)CC1	8	-5	-21	-45*	0%	-52*
O=C(O)c1ccc2c(c1)C(=O)N([C@H](Cc1ccc(C(F)(F)F)cc1)C(=O)O)C2=O	1	/	-3	-48*	-1%	/
CCC1CN(C(=O)N2CCC(C(=O)NCc3cc(OC)ccc3OC)CC2)c2ccccc2O1 (stereo not given)	3	5	-5	9	/	/
OC(CNC1CCCC1)COc1ccccc1Br (stereo not given)	13	-7	-8	-36*	-3%	-19
Cn1cnc([N+](=O)[O-])c1S(=O)(=O)Oc1cccc2ccccc12	/	-35	/	/	/	-97*
O=C(CCCCN1CCCCC1)c1ccc2c(c1)Cc1ccccc1-2	31*	-10	-3	-36*	?	0
CCc1ccccc1N(C)C(=O)C1CCCN(c2ncnc3c2nc2n3CCCCC2)C1 (stereo not given)	-2	-8	3	7	/	/
Cc1ccc(C)c(NC(=O)c2nc(S(=O)(=O)Cc3ccc(F)cc3)ncc2Cl)c1	0	-29	-2	-37*	/	/
COc1ccccc1C(=O)n1nc(-c2ccccc2)nc1NCc1ccc(Cl)cc1	3	-15	-5	6	/	/
CSc1ccccc1NC(=O)CN(C)CC(=O)NCC(=O)Nc1ccc(F)cc1	1	2	-7	-5	-13%	-50*
O=c1oc2cc(Br)ccc2n1CSC1=NCCS1	13	-9	-6	-3	-5%	-53*
O=C(NCCc1ccccc1)c1cccc2c(-c3cccnc3)coc12	/	0	/	/	/	-13
CCCCn1c(-c2ccccc2C)nc2cc3[nH]c(=O)c(C(C)C)nc3cc21	-1	0	1	7	?	-64*
COc1ccc(CNC(=O)COc2ccc(S(=O)(=O)N3CCCCC3)cc2)cc1	6	7	-2	-6	-1%	-9
CC(=O)c1ccc(N2CCN(C(=O)Nc3ccc(F)cc3F)CC2)cc1	4	3	-6	3	4%	2
Cc1ccc(Cl)cc1-n1ncc2c(Nc3cccc(C)c3C)ncnc21	57*	3	-2	4	?	/
COC(=O)C1=C(N)c2c(F)cccc2C1(C#N)c1ccccc1 (stereo not given)	0	2	-5	-32*	-12%	21
COc1ccccc1N1CCN(C(=O)c2cccs2)CC1	0	5	-7	-10	-2%	8
COc1cc(C)ccc1OCCCOc1ccccc1Cl	3	-4	2	0	14%	-10
Cc1ccc(C2=Nn3c(COc4ccc(Cl)cc4)nnc3SC2CC(=O)O)cc1 (stereo not given)	0	32*	-4	-12	2%	-3
